# Test results: PubChem BioAssay
# Experiment: COS7 lysate on small-molecule microarray, probe aHis, 635 nm (AID 1123);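 also: z-score combines 667nm fluorescence intensity with signal-to-noise per printed compound spot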
# Conditions: COS7 cell lysate, fluorescence, higher = more signal
row,Compound,composite z-score
1,CC#CC(=O)Oc1ccccc1C=CC(=O)OCC,-0.0224
2,CC(C)CNC(=O)[C@@]1(Cc2ccccc2I)c2ccccc2C(=O)N(C2CCCCC2)[C@H]1c1ccc(CO)cc1,2.1
3,O=C(c1ccccc1)N1C(=O)[C@]2(COC(c3ccc(OCCCO)cc3)=N2)Cc2ccccc21,3.17
4,CC(C)(C)OC(=O)CC[C@]1(C(=O)N2CCOCC2)N=C(c2ccc(OCCCO)cc2)O[C@H]1c1ccccc1N=[N+]=[N-],2.36
5,COCCOC(=O)N1C(=O)[C@@]2(c3cc(C#CCC(C(=O)OC)C(=O)OC)ccc31)[C@H](c1ccccc1OCCO)N1[C@H](c3ccccc3)[C@H](c3ccccc3)OC(=O)[C@H]1[C@@H]2C(=O)NC[C@H](O)c1ccccc1,1.47
6,COCCCNC(=O)[C@]1(CCC(=O)OC(C)(C)C)N=C(c2ccc(OCCCO)cc2)O[C@@H]1c1ccccc1CN=[N+]=[N-],2.03
7,CCOC(=O)C1=C[C@@H](C(C)(C)C)N(S(=O)(=O)c2ccc(C)cc2)[C@H]1c1ccc(F)cc1,1.61
8,COc1cc(NN2C(C(O)c3ccco3)C=CC3C(=O)N(c4ccccc4)C(=O)C32)cc(OC)c1OC (configuration not stated),1.13
9,CCC(CC)C(O)C1C=CC2C(=O)NC(=O)C2N1Nc1ccc(Cl)cc1Cl (configuration not stated),2.18
10,CCCC[C@H]1OB(O)C[C@H]2C1=C(COC)Cn1c(=O)n(-c3ccccc3)c(=O)n12,0.56
11,C=C(COC)/C(=C/C[C@@H](OC(C)=O)c1ccc(OCCO)cc1)c1cnc2ccccc2c1,-0.161
12,CN(C)C(=O)[C@@]1(CCS(=O)(=O)c2ccccc2)COC(c2ccc(OCCCO)cc2)=N1,2.28
